This passage reports z-score results from PubChem BioAssay.

The structures appear in SMILES notation. Calls of active or inactive are those of the source.

The nature of assay [1]: compound effects on lung adenocarcinoma cell viability – A549, calcein-AM fluorescence, 48 h, basal, profiling panel (AID 1162). Particulars: higher = more signal.
Assay [2] in a line: compound effects on differentiated 3T3-L1 adipocyte viability – cell-based, 3T3-L1 adipocytes, calcein-AM fluorescence, 48 h, basal, profiling panel (AID 1163). The note with it: 3T3-L1 adipocytes viability, higher = more signal.
Assay [3] in a line: compound effects on hepatocellular carcinoma cell viability – HepG2, calcein-AM fluorescence, 48 h, basal, profiling panel (AID 1164). Particulars: higher = more signal.
The nature of assay [4]: compound effects on multiple myeloma cell viability – MM1S, calcein-AM fluorescence, 48 h, basal, profiling panel (AID 1165).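 Further: viability of MM1S multiple myeloma cells under basal unstimulated conditions.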 The note with it: higher = more signal.
Assay [5] in a line: calcein-AM signal in unstimulated myeloma cells – cell-based, calcein-AM fluorescence, 48 h, PK04 Diversity Set, profiling panel (AID 1166).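 Further: cells grown under basal conditions without added stimulus.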 The note with it: RPMI8226 myeloma viability, higher = more signal.
Assay [6] can be described thus: JC-1 mitochondrial signal, unstimulated HepG2 cells – cell-based, JC-1 fluorescence, 24 h, 100 nL compound, profiling panel (AID 1167). Particulars: HepG2 mitochondrial potential, higher = more signal.
Assay [7] can be described thus: JC-1 mitochondrial signal, unstimulated adipocytes – cell-based, JC-1 fluorescence, 3T3-L1 adipocytes, 24 h, 100 nL compound, profiling panel (AID 1168). The note with it: JC-1 mitochondrial fluorescence, higher = more signal, called active from +8 up or from −8 down.
The nature of assay [8]: JC-1 mitochondrial signal, unstimulated myeloma cells – cell-based, JC-1 fluorescence, RPMI8226, 24 h, 100 nL compound, profiling panel (AID 1169). Particulars: JC-1 mitochondrial potential fluorescence, higher = more signal.
Assay [9] is described as follows: JC-1 mitochondrial signal, unstimulated MM1S myeloma – cell-based, JC-1 fluorescence, 24 h, 100 nL compound, profiling panel (AID 1170). The note with it: MM1S mitochondrial potential, higher = more signal.
Assay [10] is described as follows: resazurin metabolic signal in A549 cells – cell-based, resazurin fluorescence, 24 h, PK04 Diversity Set, profiling panel (AID 1171). Particulars: A549 viability, higher = more signal, called active from +8 up or from −8 down. (In general: The colour change of resazurin is a common sign of viable cells or microbes.)
Further: test concentration not given here.

For the molecule `COC(=O)C(CC#Cc1ccc2c(c1)[C@]1(C(=O)N2)[C@H](c2ccc(OCCO)cc2)N2[C@H](c3ccccc3)[C@H](c3ccccc3)OC(=O)[C@H]2[C@@H]1C(=O)O)C(=O)OC`, the z-score in assay [1] is 1.88; in assay [2] it was -0.0521; in assay [3], 1.45; in assay [4], 0.47; in [5] it was -0.247; in assay [6] it was -0.0694. Also, the z-score in assay [7] is 0.222 (inactive); in [8], -0.336; in assay [9] it was 0.132; in [10], 0.179 (inactive).

Take `COCCCNC(=O)[C@@]1(Cc2ccccc2N=[N+]=[N-])N=C(c2ccc(OCCCO)cc2)O[C@H]1c1ccccc1CN=[N+]=[N-]`: the z-score is -0.603 in assay [1]; 1.66 in assay [2]; -0.456 in [3]; -1.72 in [4]; -3.93 in [5]; 3.03 in assay [6]. In addition, the z-score is 0.557 (inactive) in [7], -1.21 in assay [8], -0.593 in assay [9] and -1.92 (inactive) in [10].

Take `COC(=O)[C@H]1N=C(c2ccc(OCCCO)cc2)O[C@H]1c1ccccc1CN=[N+]=[N-]`: the z-score in [1] is -0.348; in [2], -0.409; in assay [3] it was 0.0036; in assay [4], -1.95; in assay [5], -0.35; in assay [6], -0.393. The z-score in [7] is 0.957 (inactive); in assay [8] it was 0.344; in [9], -0.823; in assay [10], 2.65 (inactive).

For the molecule `CC(C)C[C@H]1NC(=O)[C@H](C)NC(=O)[C@@]23C(=O)N[C@@H](Cc4ccccc4)C2[C@H](C)[C@@]2(C)O[C@H]2C3/C=C/C/C=C\CNC1=O` (stereo not given in full), the z-score in assay [1] is -0.0541; in assay [2], 0.392; in assay [3], -0.17; in [4], -0.36; in [5], -0.659; in assay [6], -0.482. Further, the z-score is -0.752 (inactive) in assay [7], -0.0616 in assay [8], 1.34 in [9] and -0.271 (inactive) in [10].

`COc1ccc(C#Cc2ccc3c(c2)[C@]2(C(=O)N3)[C@H](C(=O)O)[C@H]3C(=O)O[C@H](c4ccccc4)[C@H](c4ccccc4)N3[C@@H]2c2ccc(OCCO)cc2)cc1`: the z-score is 0.614 in [1]; 0.971 in assay [2]; 1.27 in assay [3]; -2.45 in assay [4]; -4.03 in assay [5]; -4.14 in [6]. In addition, the z-score is -4.58 (inactive) in [7], -1.23 in assay [8], -1.27 in assay [9] and 0.982 (inactive) in assay [10].

Regarding `CCCNC(=O)[C@@H]1c2ccccc2C(=O)N(CC23CC4CC(CC(C4)C2)C3)[C@H]1c1ccc(CO)cc1`, the z-score was -0.242 in [1]; 0.487 in assay [2]; 0.275 in assay [3]; -0.671 in assay [4]; -2.49 in assay [5]; 1.81 in assay [6]. In addition, the z-score is -0.0153 (inactive) in assay [7], -0.236 in assay [8], 0.141 in [9] and 0.704 (inactive) in assay [10].

As for `CCCC=C(CCC)[C@@H](NS(=O)(=O)CC)c1ccccc1`, the z-score was -2.33 in [1]; -0.924 in assay [2]; -1.71 in assay [3]; -2.83 in assay [4]; -3.64 in assay [5]; -2.68 in assay [6]. For the same molecule, the z-score is -0.517 (inactive) in assay [7], -0.889 in assay [8], -0.177 in assay [9] and 0.677 (inactive) in [10].

In the case of `O=C1NC(=O)C2C1C=CC(C(O)CCc1ccccc1)N2Nc1ccccn1` (stereo not given), the z-score in [1] is -1.58; in assay [2], 0.0058; in assay [3] it was 1.23; in assay [4] it was 0.87; in assay [5], 1.02; in assay [6], -0.149. Further, the z-score in assay [7] was -0.382 (inactive); in [8] it was 0.282; in [9] it was 0.228; in assay [10], -1.72 (inactive).

For the molecule `CC(C)[Si](C#C[Si](C(C)C)(C(C)C)C(C)C)(O[C@H](C)c1cn(Cc2cccc(Cl)c2)nn1)C(C)C`, the z-score in assay [1] was 1.85; in assay [2] it was -0.667; in assay [3] it was 1.12; in assay [4] it was 0.673; in assay [5], 0.133; in [6], 1.37. For the same molecule, the z-score in assay [7] was 0.159 (inactive); in [8] it was -0.0288; in assay [9], 0.238; in assay [10], 1.15 (inactive).

Turning to `O=C1CSC(c2cccc([N+](=O)[O-])c2)N1c1ccccc1` (stereo not given), the z-score in assay [1] was -0.295; in assay [2] it was -0.23; in assay [3] it was 1.71; in assay [4], 1.31; in assay [5], -0.566; in assay [6] it was 1.04. The z-score in assay [7] is 1.05 (inactive); in [8], 0.0369; in assay [9] it was -0.779; in assay [10], -0.292 (inactive).

In the case of `O=c1c2ccc(Br)cc2nc(-c2ccccc2)n1Cc1cccc(O)c1`, the z-score in assay [1] is -0.277; in assay [2], 1.02; in assay [3], 0.196; in assay [4], -0.115; in assay [5], 0.195; in [6], -0.0225. Further, the z-score was -0.525 (inactive) in [7], 0.385 in assay [8], -0.258 in assay [9] and 0.0972 (inactive) in assay [10].

Take `CCOC(=O)C1=CC[C@@H](c2ccc(N(CC)CC)cc2)N(S(=O)(=O)c2ccc(C)cc2)[C@H]1c1ccc([N+](=O)[O-])cc1`: the z-score in [1] is -0.112; in assay [2], -1.19; in assay [3], 0.203; in assay [4] it was -0.0595; in [5], -0.173; in [6], 4.25. Also, the z-score in assay [7] was -0.114 (inactive); in assay [8] it was -0.673; in assay [9], -0.609; in [10] it was 0.325 (inactive).

Turning to `CN(C)CCCCNC(=O)[C@H]1C[C@H]2C(=O)N[C@@H](CCCC[N+](C)(C)C)C(=O)N2[C@H]1c1cccc(OCCO)c1`, the z-score was -0.532 in assay [1]; 0.067 in assay [2]; -0.491 in [3]; -0.845 in [4]; 0.54 in assay [5]; -1.18 in assay [6]. Moreover, the z-score in assay [7] is -0.333 (inactive); in assay [8], -0.674; in assay [9], -0.448; in [10], 0.0625 (inactive).

`Cc1ccccc1C(O)C1C=CC2C(=O)N(C)C(=O)C2N1Nc1ccc([N+](=O)[O-])cc1[N+](=O)[O-]` (stereo not given): the z-score in assay [1] is 0.544; in [2] it was -0.729; in assay [3] it was 0.839; in assay [4] it was -1.04; in assay [5], -0.582; in assay [6], -1.57. For the same molecule, the z-score in assay [7] was -1.15 (inactive); in [8], -0.0251; in assay [9], -1.09; in [10], -0.372 (inactive).

Take `C=CCOC(=O)[C@@H]1[C@H]2C(=O)O[C@H](c3ccccc3)[C@H](c3ccccc3)N2[C@H](c2ccc(OCCOC(=O)[C@H]3C[C@H]4C(=O)N[C@@H](Cc5ccccc5)C(=O)N4[C@H]3c3cccc(OCCO)c3)cc2)[C@@]12C(=O)Nc1ccc(I)cc12`: the z-score is 0.188 in assay [1]; -0.282 in [2]; 0.921 in [3]; -3.18 in [4]; -0.493 in assay [5]; 0.244 in assay [6]. In addition, the z-score is 0.473 (inactive) in assay [7], -0.903 in assay [8], -1.57 in assay [9] and 0.535 (inactive) in assay [10].

Consider `CC(C)N1CC=CC23O[C@@H]4C=CCOC(=O)[C@@H]4[C@H]2C(=O)N(CCCCCCO)[C@@H]3C1=O` (stereo not given in full), for which the z-score in assay [1] was 0.0698; in assay [2], 0.105; in assay [3], -0.684; in assay [4], 1.17; in assay [5] it was 0.255; in [6], -0.202. The z-score is -0.109 (inactive) in [7], 0.0854 in assay [8], -0.249 in [9] and 0.64 (inactive) in [10].
